The list is not random: actives were taken first. Their share in the collection is about 6.9%.
M1 ag = agonists of M1 muscarinic receptor | B-score at 10 µM | hit rate 3% among 64,000 | CHO-M1 cells, Fluo-4 calcium fluorescence, agonist mode; stronger effect = higher value | AID 626;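 active = fluorescence rise, raw or as B-score row- and column-corrected plate score, outside the 99.7% band of its plate's samples, either direction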
FXIIa mix inh = factor XIIa (human) inhibition, mixture screen; P00748; purified FXIIa, fluorogenic substrate, pooled mixtures; inhibition, % at 5 µM; hit rate 0.2% among 62,000; AID 684;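 note: 0% = enzyme without compound and 100% = no enzyme blank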
FXIa inh mix = inhibitors of human coagulation factor XIa, pooled mixtures; purified FXIa, fluorogenic substrate; inhibition, % at 5 µM; hit rate 0.19% among 62,000; AID 680;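 note: each value is inhibition by a whole ten-compound pool holding the compound; 0% = enzyme with no mixture and 100% = wells lacking enzyme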
M1 antag = antagonists of rat M1 muscarinic receptor | P08482 | CHO-M1 cells, Fluo-4 calcium, ACh EC80 antagonist mode; stronger effect = lower value | B-score at 10 µM | hit rate 3.4% among 64,000 | AID 628;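 active = calcium fluorescence response, raw or row-and-column corrected B-score, differing from the plate sample mean either way at a set confidence level, mostly lower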
Target sequence (P08482 whole entry, looked up): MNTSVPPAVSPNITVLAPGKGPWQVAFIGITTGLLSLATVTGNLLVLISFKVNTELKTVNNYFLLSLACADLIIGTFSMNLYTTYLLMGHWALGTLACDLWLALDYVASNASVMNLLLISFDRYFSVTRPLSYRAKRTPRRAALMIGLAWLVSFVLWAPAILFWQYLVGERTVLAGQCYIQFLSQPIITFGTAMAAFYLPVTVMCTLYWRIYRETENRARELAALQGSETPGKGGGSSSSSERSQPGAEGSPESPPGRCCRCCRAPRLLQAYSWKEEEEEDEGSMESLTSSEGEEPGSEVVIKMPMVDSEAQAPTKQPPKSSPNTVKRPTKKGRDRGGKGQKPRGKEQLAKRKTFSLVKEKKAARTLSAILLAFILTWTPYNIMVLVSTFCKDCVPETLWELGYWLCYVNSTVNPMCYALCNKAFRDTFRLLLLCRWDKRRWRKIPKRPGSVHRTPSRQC
JNK3 blocker = inhibitors of human JNK3 kinase; inhibition, % at 8 µM; P53779; purified JNK3 kinase activity, HTS; hit rate 0.61% among 60,000; in the data active = inhibition above about 17%;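 note: 0% = DMSO and 100% = reference inhibitor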
HER2 expr 66K = inhibitors of human Her2 kinase expression; SKBR-3 HER2 protein level, AlphaScreen, 18-24 h; stronger effect = lower value; HER2 level % of control, % at 10 µM; hit rate 0.69% among 65,000;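 active = HER2 level under 5% of the carrier-only control; inconclusive = no clear call, values can overlap the other calls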;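 note: 100% = DMSO carrier and 0% = 500 nM PU-H71 HSP90 inhibitor; lower value means stronger loss of Her2 protein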
M1 agonist conf = rat M1 muscarinic agonism, confirmation. shares compounds with M1 ag. CHO-M1 cells, Fluo-4 calcium fluorescence, agonist mode; actives lie on both sides. fluorescence change (max-min) at 10 µM. hit rate 19% among 1,700. AID 1488;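 active = fluorescence change differs from the solvent-only DMSO control mean at a set confidence level in both duplicate runs; inconclusive = differs from solvent-only control mean in just one of two runs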;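 note: an EC20 dose of acetylcholine follows compound addition during the same imaging run; raw fluorescence intensity difference in instrument units with no normalization to controls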
M4 ag counter = counter-screen for M1 agonists: activity at rat M4 receptor | shares compounds with M1 ag | CHO M4/Gqi5 cells, Fluo-4 calcium fluorescence, agonist mode; actives lie on both sides | fluorescence change (max-min) at 10 µM | hit rate 9% among 1,700;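 active = fluorescence change differing from the plate's solvent-only control wells at 99.7% confidence in both duplicates, whether higher or lower; inconclusive = differs from solvent controls in only one of two duplicates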
Active calls of the source: *; ? = inconclusive; . = no result shown. Cut-off read from the data, not from the text of the source, unless noted: active = inhibition above about 20% (passing the limit was not always enough); inactive = the rest.

SMILES	M1 ag	FXIIa mix inh	FXIa inh mix	M1 antag	JNK3 blocker	HER2 expr 66K	M1 agonist conf	M4 ag counter
Cn1c(C(=O)NC2CC2)cc2c(=O)n(C)c3ccccc3c21	1.72	-4.9	1.1	-0.759	1.1	121.2	.	.
CCOC(=O)c1ccc(S(=O)(=O)Nc2cc(C(C)(C)C)no2)cc1	7.58*	8.2	7.3	0.424	-0.2	91.7	-11.9	-16
C=CCn1c(N)c(C(=O)OCCC)c2nc3ccccc3nc21	1.26	3.3	-6.2	-0.0103	0.4	88.8	.	.
Cc1cccc(Cn2c(=O)c3c(nc4n3CCCN4Cc3ccccc3)n(C)c2=O)c1	-0.46	-0.8	-1.7	-0.0777	-3.9	46.7	.	.
CCOc1ccccc1N1CCN(S(=O)(=O)c2cccc3nsnc23)CC1	0.749	8.6	8.3	-0.544	-7.3	92.2	.	.
CC(C)CC(C(=O)Nc1oc(-c2ccco2)c(-c2ccco2)c1C#N)N1C(=O)c2ccccc2C1=O (stereo not given)	12.6*	15.7	0.6	-1.94*	-4.4	93.5	-5.57	-33.3
CCOC(=O)N1CCN(c2cc(NCCC(=O)O)c3c4c(onc24)-c2ccccc2C3=O)CC1	14.3*	5.8	9.7	0.7	0.8	87.0	-7.36	-20.8
O=c1nc(C(F)(F)F)nc2ccccn12	-0.698	-11.7	7.0	0.501	-1.5	105.0	.	.
Cc1c(NC(=O)Cn2cnc3c(=O)n(C)c(=O)n(C)c32)cccc1-c1nc2ccccc2o1	-0.104	5.4	3.8	0.381	-1.5	54.9	.	.
C=CCn1c(SCC(=O)c2ccc(NS(=O)(=O)c3ccccc3)cc2)nnc1-c1cccs1	0.529	.	.	0.172	1.0	82.3	.	.
O=C(NC1CCCC1)c1cnn2c(C(F)(F)F)cc(-c3ccc4c(c3)OCO4)nc12	13.5*	4.0	-2.5	-0.864	0.8	81.4	23	8.69
CC1CCCN(CC(=O)Nc2ccc(S(=O)(=O)NC3CCCCC3)cc2)C1 (stereo not given)	-0.732	-0.6	2.7	-0.194	3.6	120.9	.	.
Cc1c(-c2nc(N)nc(Nc3ccccc3)n2)oc2ccccc12	-0.0281	3.2	2.1	-0.759	18.5*	264.4	.	.
COc1ccc(-c2cc(C(F)(F)F)n3ncc(C(=O)NCc4ccco4)c3n2)cc1	2.86*	-6.3	-11.1	-0.686	0.9	100.5	9.97	4.94
CC(=O)c1c(C)[nH]c(C(=O)CSc2nnc(-c3ccco3)n2Cc2ccccc2)c1C	2.62*	4.2	3.5	-0.941	-4.0	94.5	-6.58	-33.8
CCCCc1cc(O)c(CCCC)c(O)c1	37.3*	2.9	-6.1	-3.31*	4.9	78.1	275*	320*
COc1cc2[nH]c3c(N4CCN(c5ccccn5)CC4)ncnc3c2cc1OC	8.54*	2.8	4.1	-1.32	4.3	49.0	-15.7	-50.7
CSc1ccc(/C=N/n2c(C)cc(C)cc2=O)cc1	-0.139	2.2	3.3	-0.71	-1.5	110.0	.	.
Cc1oc2cc3c(C(=O)OCCN(C)C)c(C)oc3cc2c1C(=O)OCCN(C)C	0.863	-1.5	6.1	0.505	-6.7	83.3	.	.
Cn1c(C(=O)Nc2ccc3c(c2)OCCO3)cc2c(=O)n(C)c3ccccc3c21	4.58*	0.9	9.1	-0.193	-1.6	69.8	3.65	-11.3
c1ccc(-n2c(-c3ccncc3)nnc2-c2cccs2)cc1	9.24*	-17.1	4.8	0.398	1.6	105.6	?	?
N#Cc1c(-c2cccs2)cc(-c2cccnc2)nc1N	2.84*	-22.6	-1.9	0.694	9.9	81.1	?	-48.6
CCOC(=O)Cc1csc(NC(=O)c2ccc3c(c2)OCO3)n1	-2.35*	0.7	0.3	-1.18	3.1	127.2	-20.9	?
O=C(NCc1cccs1)c1nc2c(nnn2Cc2ccc(F)cc2)c(=O)[nH]1	.	5.1	-3.5	.	3.5	76.0	.	.
O=C(Nc1cnc2ccccc2c1)c1cccc(-n2cnnn2)c1	4.4*	13.2	-0.5	-1.03	3.8	61.6	?	-35
SMILES	M1 ag	FXIIa mix inh	FXIa inh mix	M1 antag	JNK3 blocker	HER2 expr 66K	M1 agonist conf	M4 ag counter
Cc1ccc(S(=O)(=O)c2c(C)nn(C(C)(C)C)c2OC(=O)c2ccco2)cc1	0.00149	-2.3	5.5	0.0863	-4.7	84.2	.	.
O=C(CCCNS(=O)(=O)c1ccccc1)NCc1ccco1	-0.554	1.5	4.4	-0.261	3.0	90.7	.	.
NC(=O)c1c(NC(=O)CSc2nnc(Cc3ccccc3)n2Cc2ccco2)sc2c1CCC2	7.28*	-11.9	-0.2	-1.82	5.3	72.1	-14	-21.7
COc1nc(Nc2nc3ccccc3c(=O)[nH]2)nc2ccc(C)cc12	1.53	-0.8	9.3	-2.09*	1.6	67.2	.	.
O=C(NCCCc1ccccc1)c1cnc2n(c1=O)CCS2	-0.768	.	.	0.246	0.8	82.2	.	.
Nc1cccc2c1C(=O)N(C(=O)c1ccc(S(=O)(=O)N3CCCCCC3)cc1)C2=O	7.5*	2.2	9.4	-0.035	.	70.0	22.9	-22.9
CC1CCCCN1C(=O)CSCC(=O)Nc1nc(-c2cccs2)cs1 (stereo not given)	7.96*	10.0	3.7	-0.823	-9.8	.	-13.6	-54.5
Cc1oc(-c2ccc(Cl)cc2)nc1CN1CCC(C(=O)N2CCc3ccccc3C2)CC1	5.72*	6.4	6.8	-3.68*	3.1	40.3	?	-72.5
COc1cc2cc(CN(CCCO)S(=O)(=O)c3ccccc3)c(=O)[nH]c2cc1OC	0.00649	-13.2	19.0	-0.542	-6.7	67.2	.	.
Cc1ccc(S(=O)(=O)N2CCC(C(=O)N3CCC[C@H]3C(=O)NC3CCS(=O)(=O)C3)CC2)cc1 (stereo not given in full)	-1.18	-1.3	5.7	-0.0373	-0.7	67.8	.	.
CCN1CCN(Cc2nc3c(c(=O)n(C)c(=O)n3C)n2C(C)C(C)=O)CC1 (stereo not given)	-0.684	3.7	8.6	-0.011	.	118.2	.	.
COc1ccc(OC)c2[nH]c(=O)c(CCNC(=O)CC(C)C)cc12	-0.301	6.2	4.1	0.253	-1.7	88.5	.	.
CCC(C)C(=O)Nc1cc(C(=O)OC)cc(C(=O)OC)c1 (stereo not given)	-0.361	9.5	8.8	-0.083	-1.9	98.3	.	.
COc1ccc(-c2nc(-c3cccs3)c(-c3cccs3)[nH]2)cc1O	1.35	2.7	4.2	-0.301	-0.9	53.8	.	.
O=C1c2cccnc2C(=O)N1Cc1ccco1	0.686	0.3	-5.0	0.294	-6.5	96.8	.	.
O=C(Nc1cccc(-c2cnc3ccccc3n2)c1)c1ccco1	4.27*	-7.9	11.3	-0.436	9.8	82.7	?	-44.4
Cc1cc(=O)[nH]c(SCC(=O)N2CCCCCC2)n1	-0.405	-18.2	7.6	1.64	6.3	127.6	.	.
